Data taken from PubChem BioAssay AID1159580 (chemical genetic matrix, 2015).
Out of some 5,500 compounds screened, about 2,000 (36%) were called active. About 18% were inconclusive and are not listed. Cut-off read from the data, not from the text of the source: active = normalized growth mostly below about 0.91 (no sharp cut-off); inconclusive = no clear call, values can overlap the other calls; inactive = mostly above about 0.92. The list shows a part of the results.

Test: chemical genetic growth profiling, strain panel (AID 1159580);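 note: tested at 20 µM; growth read once vehicle control cultures reached saturation at 30 °C; 1 = growth at the plate median or of vehicle wells; lower values mean less growth of the strain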
Details: growth OD

Measured: normalized growth

C[C@@H]1O[C@@H](O[C@H]2[C@@H](Oc3cc(O)c4c(c3)O[C@H](c3ccc(O)cc3)CC4=O)O[C@H](CO)[C@@H](O)[C@@H]2O)[C@H](O)[C@H](O)[C@H]1O
inactive: S. cerevisiae deletion strains, locus YJR075W, strain HOC1, stronger effect = lower value 0.996 | S. cerevisiae deletion strains, locus YKL009W, strain mrt4, stronger effect = lower value 0.997 | S. cerevisiae deletion strains, locus YKL068W, stronger effect = lower value 1 | S. cerevisiae deletion strains, locus YKL085W, strain MDH1 (second series), stronger effect = lower value 0.996 | S. cerevisiae deletion strains, locus YKL085W, strain MDH1, stronger effect = lower value 0.996 | S. cerevisiae deletion strains, locus YKL160W, strain elf1, stronger effect = lower value 0.971 | S. cerevisiae deletion strains, locus YKL190W, strain CNB1, stronger effect = lower value 1 | S. cerevisiae deletion strains, locus YKR001C, strain vps1, stronger effect = lower value 1.01 | S. cerevisiae deletion strains, locus YKR026C, strain gcn3, stronger effect = lower value 0.996 | S. cerevisiae deletion strains, locus YKR091W, strain srl3, stronger effect = lower value 0.969 | S. cerevisiae deletion strains, locus YLL001W, strain dnm1, stronger effect = lower value 0.952 | S. cerevisiae deletion strains, locus YLL026W, stronger effect = lower value 0.974 | S. cerevisiae deletion strains, locus YLL041C, strain sdh2, stronger effect = lower value 0.983 | S. cerevisiae deletion strains, locus YLR027C, strain aat2, stronger effect = lower value 0.967 | S. cerevisiae deletion strains, locus YLR039C, strain RIC1, stronger effect = lower value 0.97 | S. cerevisiae deletion strains, locus YLR058C, strain SHM2, stronger effect = lower value 0.977 | S. cerevisiae deletion strains, locus YLR102C, strain apc9, stronger effect = lower value 1 | S. cerevisiae deletion strains, locus YLR113W, strain HOG1, stronger effect = lower value 0.969 | S. cerevisiae deletion strains, locus YLR221C, strain rsa3, stronger effect = lower value 0.957 | S. cerevisiae deletion strains, locus YLR258W, strain gsy2, stronger effect = lower value 0.981 | S. cerevisiae deletion strains, locus YLR262C, strain YPT6 (second series), stronger effect = lower value 0.979 | S. cerevisiae deletion strains, locus YLR262C, strain YPT6, stronger effect = lower value 0.969 | S. cerevisiae deletion strains, locus YLR268W, strain sec22, stronger effect = lower value 1.01 | S. cerevisiae deletion strains, locus YLR320W, strain mms22, stronger effect = lower value 0.969 | S. cerevisiae deletion strains, locus YLR330W, strain CHS5, stronger effect = lower value 0.99 | S. cerevisiae deletion strains, locus YLR342W, strain FKS1 (second series), stronger effect = lower value 1.03 | S. cerevisiae deletion strains, locus YLR342W, strain FKS1, stronger effect = lower value 0.98 | S. cerevisiae deletion strains, locus YLR357W, strain rsc2, stronger effect = lower value 0.956 | S. cerevisiae deletion strains, locus YLR370C, strain arc18, stronger effect = lower value 0.981 | S. cerevisiae deletion strains, locus YLR371W, strain rom2, stronger effect = lower value 0.997 | S. cerevisiae deletion strains, locus YLR384C, strain iki3, stronger effect = lower value 0.963 | S. cerevisiae deletion strains, locus YLR418C, strain cdc73, stronger effect = lower value 1.03 | S. cerevisiae deletion strains, locus YML016C, strain PPZ1, stronger effect = lower value 0.984 | S. cerevisiae deletion strains, locus YML032C, strain rad52, stronger effect = lower value 0.996 | S. cerevisiae deletion strains, locus YML120C, strain ndi1, stronger effect = lower value 0.953 | S. cerevisiae deletion strains, locus YML124C, strain tub3, stronger effect = lower value 0.993 | S. cerevisiae deletion strains, locus YMR058W, strain fet3, stronger effect = lower value 0.972 | S. cerevisiae deletion strains, locus YMR078C, strain ctf18, stronger effect = lower value 0.993 | S. cerevisiae deletion strains, locus YMR125W, strain sto1, stronger effect = lower value 0.941 | S. cerevisiae deletion strains, locus YMR129W, stronger effect = lower value 0.974 | S. cerevisiae deletion strains, locus YMR205C, strain PFK2, stronger effect = lower value 0.962 | S. cerevisiae deletion strains, locus YMR223W, strain ubp8, stronger effect = lower value 0.991 | S. cerevisiae deletion strains, locus YMR231W, strain pep5, stronger effect = lower value 0.983 | S. cerevisiae deletion strains, locus YMR263W, strain SAP30, stronger effect = lower value 0.987 | S. cerevisiae deletion strains, locus YMR307W, strain GAS1, stronger effect = lower value 1.04 | S. cerevisiae deletion strains, locus YNL067W, strain RPL9B, stronger effect = lower value 1 | S. cerevisiae deletion strains, locus YNL071W, strain lat1, stronger effect = lower value 0.979 | S. cerevisiae deletion strains, locus YNL128W, strain TEP1, stronger effect = lower value 0.975 | S. cerevisiae deletion strains, locus YNL153C, strain GIM3, stronger effect = lower value 0.981 | S. cerevisiae deletion strains, locus YNL183C, strain NPR1, stronger effect = lower value 0.92 | S. cerevisiae deletion strains, locus YNL209W, strain ssb2, stronger effect = lower value 0.971 | S. cerevisiae deletion strains, locus YNL233W, strain BNI4, stronger effect = lower value 0.991 | S. cerevisiae deletion strains, locus YNL248C, strain rpa49, stronger effect = lower value 0.977 | S. cerevisiae deletion strains, locus YNL250W, strain rad50, stronger effect = lower value 0.982 | S. cerevisiae deletion strains, locus YNL271C, strain bni1, stronger effect = lower value 0.999 | S. cerevisiae deletion strains, locus YNL298W, strain CLA4, stronger effect = lower value 1 | S. cerevisiae deletion strains, locus YNL307C, strain MCK1, stronger effect = lower value 1 | S. cerevisiae deletion strains, locus YNL322C, strain KRE1 (second series), stronger effect = lower value 0.951 | S. cerevisiae deletion strains, locus YNL322C, strain KRE1, stronger effect = lower value 0.987 | S. cerevisiae deletion strains, locus YNR049C, strain mso1, stronger effect = lower value 0.961 | S. cerevisiae deletion strains, locus YNR052C, strain pop2, stronger effect = lower value 0.998 | S. cerevisiae deletion strains, locus YOL006C, strain TOP1, stronger effect = lower value 0.962 | S. cerevisiae deletion strains, locus YOL012C, strain htz1 1.14 | S. cerevisiae deletion strains, locus YOL147C, strain pex11, stronger effect = lower value 1 | S. cerevisiae deletion strains, locus YOR001W, strain rrp6, stronger effect = lower value 0.998 | S. cerevisiae deletion strains, locus YOR061W, strain CKA2, stronger effect = lower value 0.967 | S. cerevisiae deletion strains, locus YOR069W, strain VPS5, stronger effect = lower value 0.99 | S. cerevisiae deletion strains, locus YOR070C, strain gyp1, stronger effect = lower value 0.981 | S. cerevisiae deletion strains, locus YOR080W, strain dia2, stronger effect = lower value 0.967 | S. cerevisiae deletion strains, locus YOR083W, strain WHI5, stronger effect = lower value 0.947 | S. cerevisiae deletion strains, locus YOR106W, strain vam3, stronger effect = lower value 0.954 | S. cerevisiae deletion strains, locus YOR136W, strain idh2, stronger effect = lower value 0.999 | S. cerevisiae deletion strains, locus YOR144C, strain elg1, stronger effect = lower value 1 | S. cerevisiae deletion strains, locus YOR184W, strain ser1, stronger effect = lower value 0.991 | S. cerevisiae deletion strains, locus YOR231W, strain MKK1, stronger effect = lower value 0.98 | S. cerevisiae deletion strains, locus YOR265W, strain rbl2, stronger effect = lower value 0.983 | S. cerevisiae deletion strains, locus YOR270C, strain vph1, stronger effect = lower value 0.915 | S. cerevisiae deletion strains, locus YOR290C, strain snf2, stronger effect = lower value 0.919 | S. cerevisiae deletion strains, locus YOR316C, strain cot1, stronger effect = lower value 0.992 | S. cerevisiae deletion strains, locus YPL051W, strain arl3, stronger effect = lower value 0.987 | S. cerevisiae deletion strains, locus YPL055C, strain LGE1, stronger effect = lower value 0.973 | S. cerevisiae deletion strains, locus YPL078C, strain atp4, stronger effect = lower value 0.968 | S. cerevisiae deletion strains, locus YPL106C, strain sse1, stronger effect = lower value 0.942 | S. cerevisiae deletion strains, locus YPL240C, strain hsp82, stronger effect = lower value 0.973 | S. cerevisiae deletion strains, locus YPL241C, strain CIN2, stronger effect = lower value 0.991 | S. cerevisiae deletion strains, locus YPL256C, strain CLN2, stronger effect = lower value 0.998 | S. cerevisiae deletion strains, locus YPR119W, strain clb2, stronger effect = lower value 1 | S. cerevisiae deletion strains, locus YPR141C, strain kar3, stronger effect = lower value 0.992 | S. cerevisiae deletion strains, locus YPR163C, strain tif3, stronger effect = lower value 1 | S. cerevisiae deletion strains, locus YPR167C, strain met16, stronger effect = lower value 0.998 | S. cerevisiae deletion strains, strain wtn01, stronger effect = lower value 0.997 | S. cerevisiae strains, strain wild type, stronger effect = lower value 0.98
